Reference: PubChem BioAssay (NCI)
About 79,000 compounds went through this panel and 15% of them were active in at least one assay; those are over-represented in the sample as a whole. Active and inactive are the calls of the source. No stated cut-off is given here; in the data, active means growth inhibition above about 70%; inactive means the rest.

Assay: NCI Yeast Anticancer Drug Screen. Data for the rad50 strain (AID 155);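 further: 0% = growth of vehicle-only cultures of the same strain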
Conditions: S. cerevisiae rad50 strain growth inhibition; at 50.0 µM; active compounds read high
Procedure, shortened: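 Vehicle-treated cultures provide the reference for the growth inhibition reported for compound-exposed, repair-deficient yeast.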

Compound	growth inhibition
OCCSCSCCO	-5.8% (inactive)
Cc1cccc(C)c1NC(N)=S	3.85% (inactive)
COC1CCC2NCCNC2C1 (stereo not given)	6.35% (inactive)
C[C@H](CCC1SC1(C)C)C1CCC2(C)C3=C(CC[C@]12C)[C@@]1(C)CC[C@H](O)C(C)(C)C1CC3 (stereo not given in full)	9.85% (inactive)
N#CC[CH2][Sn]([I])([c]1ccccc1)[c]1ccccc1	98.2% (active)
CCCCCCCCCCCCN(C)C	45.4% (inactive)
CCN1CCOC(O)(c2cc(Cl)cc(Cl)c2Cl)C1 (stereo not given)	17.4% (inactive)
O=P(O)(O)CCc1ccccc1	-3.85% (inactive)
CCOP(N)(=O)SC (stereo not given)	-11.1% (inactive)
CC1(C)OP(=O)(c2ccccc2)C=C1Br (stereo not given)	-39.9% (inactive)
O=S(=O)(Nc1ccc(-c2ccccc2)cc1)c1ccc([As](=O)(O)O)cc1	38.6% (inactive)
N#CC(CCN1CCC(Nc2ccccc2)(c2nnnn2C2CCCCC2)CC1)(c1ccccc1)c1ccccc1	-13.8% (inactive)
CN(C)C(=O)O/N=C(\c1ccccc1)C(F)(F)F	35.7% (inactive)
C1C[N-]CC[N-]1.C1C[N-]CC[N-]1.[Zn]	98.7% (active)
CCC1CN(CC(=O)c2ccc(Br)cc2)CCO1 (stereo not given)	5.4% (inactive)
CCOS(=O)(=O)c1ccc(C)cc1	13.8% (inactive)
O=NN1CCCCCCC1C(=O)O (stereo not given)	1.3% (inactive)
CC1(C)c2ccccc2C(c2ccccc2)(c2ccccc2)[N+]1(C)C	63.4% (inactive)
O=C(c1ccccc1)N1CC1	6.1% (inactive)
O=[N+]([O-])c1ccc(O)c(C=NCCN=Cc2cc([N+](=O)[O-])ccc2O)c1.[Zn+2]	15.4% (inactive)
Cc1ccc(S(=O)(=O)N/N=C(\CCN2CCCC2)CC(c2ccccc2)c2c(O)c3ccccc3oc2=O)cc1 (stereo not given)	14.6% (inactive)
O=C1C(Br)=CC2(C=C1Br)CCN=c1c(O)c3c(c(O)c12)=NC=N3	27.3% (inactive)

Assay: NCI Yeast Anticancer Drug Screen. Data for the mec2-1 strain (AID 157)
Conditions: S. cerevisiae mec2-1 strain, at 50.0 µM, active compounds read high
Procedure, shortened: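 Cells of the genetically defined mec2-1 yeast strain are incubated with test compound. Inhibition of growth is calculated against vehicle-treated controls.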

Compound	growth inhibition
CCCCCCCCCCC(=O)O	-2.2% (inactive)
O=S=NN(CC(Cl)c1ccccc1)CC(Cl)c1ccccc1 (stereo not given)	-8.5% (inactive)
CCOP(=O)(OCC)C(O)C(C)C (stereo not given)	16.9% (inactive)
CCOP(=O)(O)C1CCCC(C)[N-]1.CCOP(=O)(O)C1CCCC(C)[N-]1.CCOP(=O)(O)C1CCCC(C)[N-]1.[Ti+3] (stereo not given)	0.1% (inactive)
[C-]#[O+].[C-]#[O+].[C-]#[O+].[C-]#[O+].[C-]#[O+].[CH3][Sn]([Cl])[c]1ccccc1.[Mn]	96.5% (active)
O=C1NC2C(=CC(O)C(O)C2O)c2cc3c(cc21)OCO3 (stereo not given)	44.2% (inactive)
Cc1ccc2c(c1)N(CCCl)c1c(ccc3ccccc13)S2	-10% (inactive)
O=C(COc1ccc(Cl)cc1)Nc1ccc(Cl)cc1C(=O)c1ccccc1	-8.9% (inactive)
NC(N)=Nc1nn[nH]n1	-8.25% (inactive)
NNC(=O)Nc1ccc([N+](=O)[O-])cc1[N+](=O)[O-]	0% (inactive)
Brc1ccc(Oc2ccc(Br)cc2Br)c(Br)c1	-21.5% (inactive)
NS(=O)(=O)CC1CC[CH-]CC1.[Cl-].[Cl-].[Cl-].[Cl-].[Cl-].[Sb+5].c1ccncc1	-14.1% (inactive)
Nc1nc(N)c(N)c(N)n1	1.8% (inactive)
[Cl][Hg][c]1cccs1	99.8% (active)
CCOP(=O)(NC(C)(C)C)OCC	-54% (inactive)
[CH3][Sb]([CH3])([CH3])([I])[I]	-14.1% (inactive)
CCOC(OCC)c1ccc(C(F)(F)F)cc1.[C-]#[O+].[C-]#[O+].[C-]#[O+].[Cr]	0.8% (inactive)
OCCSCSCCO	-8.8% (inactive)
Cc1cccc(C)c1NC(N)=S	6.15% (inactive)
COC1CCC2NCCNC2C1 (stereo not given)	-6% (inactive)
C[C@H](CCC1SC1(C)C)C1CCC2(C)C3=C(CC[C@]12C)[C@@]1(C)CC[C@H](O)C(C)(C)C1CC3 (stereo not given in full)	-11.2% (inactive)
N#CC[CH2][Sn]([I])([c]1ccccc1)[c]1ccccc1	98.8% (active)
CCCCCCCCCCCCN(C)C	28.7% (inactive)
CCN1CCOC(O)(c2cc(Cl)cc(Cl)c2Cl)C1 (stereo not given)	-11.2% (inactive)
O=P(O)(O)CCc1ccccc1	1.5% (inactive)
CCOP(N)(=O)SC (stereo not given)	8% (inactive)
CC1(C)OP(=O)(c2ccccc2)C=C1Br (stereo not given)	-9.4% (inactive)
O=S(=O)(Nc1ccc(-c2ccccc2)cc1)c1ccc([As](=O)(O)O)cc1	24.7% (inactive)
